Results reported in PubChem BioAssay (NCI).
Compounds without any hit were thinned out: in the full panel of roughly 83,000, 20% have a hit.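 Treatment: one concentration, 48 hours, 96-well format. Scoring: percent growth, with anything below 10 considered active.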 Active and inactive are the calls of the source.

How the values were obtained:
Experiment in all cases: NCI-60 one-dose screen, 48 h (100 = growth as untreated, 0 = no growth, -100 = all killed)
Conditions in all cases: 10 µM unless noted
[1] = test system: DU-145 prostate
[2] = test system: K-562 leukemia
[3] = test system: MALME-3M melanoma
[4] = test system: MDA-MB-231 breast
[5] = test system: RXF 393 renal
[6] = test system: SF-268 CNS
[7] = test system: SF-295 CNS
[8] = test system: SF-539 CNS
[9] = test system: UACC-257 melanoma
[10] = test system: M14 melanoma

Measured: growth

CCCCCC(C)(O)C(C(=O)O)c1ccccc1 (stereo not given)
inactive: [1] 114% | [2] 121% | [3] 93.9% | [4] 102% | [5] 110% | [6] 107% | [7] 103% | [8] 95.4% | [9] 102% | [10] 96.7%

CSc1nn2c(-c3cc4cc(Br)ccc4oc3=O)ccnc2c1C#N
inactive: [1] 110% | [2] 104% | [3] 120% | [4] 105% | [5] 109% | [6] 103% | [7] 103% | [8] 106% | [9] 106% | [10] 104%

Nc1cc(-c2ccc(Cl)cc2)nn1-c1nc(-c2ccc(Br)cc2)cs1
inactive: [1] 108% | [2] 105% | [3] 86.7% | [4] 97.3% | [5] 103% | [6] 106% | [7] 96.6% | [8] 97.9% | [9] 92.1% | [10] 96.1%

O=C(OCC(O)C(=O)NC12CC3CC(CC(C3)C1)C2)c1cccc(Br)c1 (stereo not given)
inactive: [1] 105% | [2] 89.4% | [3] 101% | [4] 92% | [5] 110% | [6] 103% | [7] 96.9% | [8] 96.2% | [9] 91.1% | [10] 95.5%

COc1ccc(Cn2cc(C(=O)N=Nc3c(O)[nH]c4ccc(Br)cc34)nn2)cc1
active: [3] -89.9%
inactive: [1] 93.7% | [2] 88.1% | [4] 108% | [5] 99.8% | [6] 94.1% | [7] 95.8% | [8] 104% | [9] 102% | [10] 111%

C=C(c1ccc(OC)c(/C=C/C(=O)c2cc(OC)c(OC)c(OC)c2)c1)c1cc(OC)c(OC)c(OC)c1
inactive: [1] 15.6% | [2] 12.7% | [4] 30.4% | [6] 21.7% | [7] 30.5%
active: [3] -6.73% | [5] -68.5% | [8] -84.7% | [9] 2.85% | [10] 4.85%

Cc1c(C(=O)C(SC(=S)N2CCOCC2)SC(=S)N2CCOCC2)nnn1-c1ccc([N+](=O)[O-])cc1
inactive: [1] 109% | [2] 74.7% | [3] 93.7% | [4] 101% | [5] 105% | [6] 104% | [7] 96.5% | [8] 101% | [9] 93.2% | [10] 89.8%

COc1cc2c(c(OC)c1OC)CCC(c1cccc(C(=O)Nc3ccc([N+](=O)[O-])cc3)c1)O2 (stereo not given)
inactive: [1] 57% | [2] 21.8% | [3] 68.3% | [4] 37.1% | [5] 69.8% | [6] 59.3% | [7] 39.8% | [8] 76.2% | [9] 50.9% | [10] 30.7%

O=C(CSc1nnc(-c2ccc(Cl)c(Cl)c2)n1-c1ccccc1)Nc1ccc(C(=O)/C=C/c2ccc(Cl)cc2)cc1
inactive: [1] 98.3% | [2] 81.9% | [3] 94.6% | [4] 86.5% | [5] 92.1% | [6] 92.2% | [7] 98.2% | [8] 97.9% | [9] 77.3% | [10] 82.2%

Nc1ncc(-c2ccc3ncnc(N4CCc5cc(F)c(Cl)cc54)c3c2)cc1C(F)(F)F
inactive: [1] 33.5% | [2] 15% | [3] 13.6% | [4] 23.9% | [6] 34.1% | [7] 26% | [9] 48.2% | [10] 33.8%
active: [5] -33.6% | [8] 8.36%

COc1c(O[C@@H]2OC(CO)[C@H](O)[C@H](O)C2O)cc2oc3cc(O)c(CC=C(C)C)c(O)c3c(=O)c2c1CC=C(C)C (stereo not given in full)
inactive: [1] 104% | [2] 68.5% | [3] 104% | [4] 68.5% | [5] 110% | [6] 92.1% | [7] 93.2% | [8] 107% | [9] 91.3% | [10] 86.2%

CCCn1cnc2c(c1=N)C(c1ccc(Cl)cc1)c1sc3c(F)cccc3c1O2 (stereo not given)
inactive: [1] 82.2% | [2] 29.1% | [3] 49.8% | [4] 69.7% | [5] 72% | [6] 83.8% | [7] 93.8% | [8] 85.6% | [9] 105% | [10] 70.7%

N#C/C(=C\c1cccc2cnccc12)N1N=NC2C=CC=CC21 (stereo not given)
active: [1] 8.33% | [4] 9.44% | [5] -17.1%
inactive: [2] 12.4% | [3] 36% | [6] 56.6% | [7] 98.4% | [8] 45.7% | [9] 46.9% | [10] 32.6%

Cn1nc(-c2ccc(Cl)cc2)nc2c(=O)n(C)c(=O)nc1-2
active: [1] -97.5% | [2] -52.7% | [3] -90.1% | [4] -24.9% | [5] -30.8% | [6] -19.8% | [7] -29.6% | [8] -99.2% | [9] -83.4% | [10] -91.9%

N#Cc1nn(-c2ccccn2)c(N)c1C#N
inactive: [1] 104% | [2] 94% | [3] 103% | [4] 109% | [5] 127% | [6] 97.2% | [7] 96.2% | [8] 97.2% | [9] 103% | [10] 102%

C=C(C)Cn1c(SCC(=O)c2cccs2)nc2sc3c(c2c1=O)CCCC3
inactive: [1] 50.9% | [2] 41% | [3] 71.5% | [4] 65.5% | [5] 52.2% | [6] 42.2% | [7] 42.2% | [8] 39.3% | [9] 81.5% | [10] 77.6%

Cc1[nH]c(C(=O)Nc2ccc(C(N)=O)cc2OC(C)C)c(Cl)c1Cl
inactive: [1] 101% | [2] 79.9% | [3] 101% | [4] 91.4% | [5] 133% | [6] 97.5% | [7] 104% | [8] 92.8% | [9] 106% | [10] 108%

CCN(CC)CCCNC(=O)c1c2c(n3ccccc13)C(=O)c1ncccc1C2=O
active: [1] -94.9% | [2] -33.7% | [3] -93% | [4] -0.531% | [5] -35.9% | [6] -3.91% | [7] -22.1% | [8] -63% | [9] -90.1% | [10] -84.1%

Nc1nc(N)c2c(n1)NC(c1ccc3c(c1)OCO3)CC(c1cccc(Nc3ccncc3)c1)=N2 (stereo not given)
inactive: [1] 106% | [2] 44.3% | [3] 100% | [4] 94.2% | [5] 82.2% | [6] 68.1% | [7] 96.5% | [8] 101% | [9] 67.3% | [10] 83.5%

CCOC(=O)CC1CSC(N/N=C(/C)c2cccc(C(F)(F)F)c2)=N1 (stereo not given)
inactive: [1] 102% | [2] 80.6% | [3] 95.3% | [4] 94.4% | [5] 109% | [6] 100% | [7] 93.5% | [8] 103% | [9] 87.9% | [10] 101%

COc1ccc(NC(=O)c2ccc(NC3=C(c4ccc(Cl)cc4)C(=O)NC3=O)cc2)cc1
inactive: [1] 91.4% | [2] 79% | [3] 86.9% | [4] 84.8% | [5] 84.4% | [6] 83.8% | [7] 86.8% | [8] 92.4% | [9] 85.9% | [10] 102%
